Test results: PubChem BioAssay AID1259374 (The Scripps Research Institute Molecular Screening Center, 2018)
Several values for one entry are separate records, joined by “and”; a condition that tells them apart may be missing. Equal values may be shown once. In all, about 650,000 compounds went through this assay and about 5,900 (0.91%) were called active. Cut-off read from the data, not from the text of the source: active = inhibition above about 50%; inactive = the rest. The entries come from a sample that favours actives as a whole.

What follows are compounds tested against Microphthalmia-associated transcription factor (Homo sapiens) (UniProt O75030) (assay: MITF inhibitors, primary screen, biochemical, AlphaScreen, human (AID 1259374;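 note: 0% = vehicle wells with protein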)). Details: AlphaScreen MITF homodimerization, bead proximity signal; at 2.6 µM; stronger effect = higher value.
Sequence of Microphthalmia-associated transcription factor (Homo sapiens) (O75030 whole entry, looked up): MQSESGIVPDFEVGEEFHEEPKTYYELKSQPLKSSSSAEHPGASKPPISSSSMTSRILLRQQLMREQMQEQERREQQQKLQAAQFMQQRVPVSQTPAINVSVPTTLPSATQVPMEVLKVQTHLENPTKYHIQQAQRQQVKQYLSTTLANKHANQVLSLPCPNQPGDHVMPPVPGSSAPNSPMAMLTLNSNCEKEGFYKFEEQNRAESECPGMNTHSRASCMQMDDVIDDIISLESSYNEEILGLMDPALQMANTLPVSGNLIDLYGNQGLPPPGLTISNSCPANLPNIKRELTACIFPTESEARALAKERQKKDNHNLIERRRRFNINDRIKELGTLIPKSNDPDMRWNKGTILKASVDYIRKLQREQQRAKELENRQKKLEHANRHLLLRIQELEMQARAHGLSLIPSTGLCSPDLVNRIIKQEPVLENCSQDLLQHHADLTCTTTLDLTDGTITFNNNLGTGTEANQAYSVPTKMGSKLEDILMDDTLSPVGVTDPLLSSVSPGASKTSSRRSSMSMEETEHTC

SMILES	inhibition
CC(=O)N(C)c1ccc(NC(=O)COc2cc(C)ccc2C)cc1	-10.1% (inactive)
CCN(CC)CCN1COc2c(cc(Cl)c3cccnc23)C1	102% (active)
COc1ccc(CN2CCC(C(N)=O)CC2)cc1OC	1.23% (inactive)
O=C1NC(=O)N(c2ccccc2F)C(=O)/C1=C\c1ccco1	40% (inactive)
O=C(CSc1nn2c(=O)c3ccccc3nc2s1)c1ccccc1	8.41% (inactive)
Cc1nc(N2CCCCC2C)c2c(C)c(C(=O)NC3CCCCC3)sc2n1 (stereo not given)	9.14% (inactive)
C=CCNC(=O)c1sc(=S)n2c1[nH]c(=O)c1ccc(C(=O)OC)cc12	1.34% (inactive)
O=C(CSc1nnc2ncccn12)N1CCN(c2ccccc2F)CC1	-5.77% (inactive)
Cc1ccc(CS(=O)(=O)CCC(=O)NCc2ccc(F)cc2)cc1	9.88% (inactive)
c1ccc(Nc2cc(NCc3ccc4c(c3)OCO4)ncn2)cc1	-2.56% (inactive)
COc1ccc(CN2CCN(Cc3cc(OC)ccc3OC)CC2)cc1	76.4% (active)
CCn1cc(C(=O)N[C@H](C)Cn2nnc3ccccc32)c(=O)c2ccc(C)nc21	0.5% (inactive)
CCN1CCN(S(=O)(=O)c2ccc(Br)c(OC)c2)CC1	-5.44% (inactive)
CN1CCN(CCCCOc2ccc(C#N)cc2)CC1	1.14% (inactive)
OC1CCCN(Cc2cccc(Cl)c2)C1 (stereo not given)	-10.4% (inactive)
O=C(CN1C(=O)CCC1=O)Nc1ccc(O)c(-c2nc3ccccc3s2)c1	0.38% (inactive)
O=C(N/N=C/c1cc(Br)ccc1O)c1ccc(=O)[nH]n1	80.2% (active)
COc1cccc(OC)c1C(=O)OCC(=O)/C(C#N)=C(\C)N	-4.31% (inactive)
Cc1cccc(N2C(=O)NC(=O)/C(=C\c3ccc(I)o3)C2=O)c1C	57.8% (active)
Cc1ccc(C2=NN3C(=N)/C(=C/c4ccc(-c5ccc(C(=O)O)cc5)o4)C(=O)N=C3S2)cc1	3.4% (inactive)

SMILES	inhibition
COc1cc(/C=C2/NC(=O)N(c3ccccc3)C2=O)cc(OC)c1O	-14.5% (inactive)
O=C(CN1CCSCC1)N/N=C/c1ccc(Cl)cc1	17.4% (inactive)
CC(Oc1cccc(Cl)c1)C(=O)Nc1ccccc1C(=O)N1CCN(Cc2ccccc2)CC1 (stereo not given)	4.29% (inactive)
CCN(CCCNC(=O)CCCn1c(=S)[nH]c2cc3c(cc2c1=O)OCO3)c1cccc(C)c1	2.49% (inactive)
CCOC(=O)N1CCN(Cc2cc(Br)c(OC)cc2OC)CC1	8.78% (inactive)
Cc1ccc(N2CCN(Cc3cccnc3)CC2)cc1	9.13% (inactive)
C=CCNC(=O)C(=O)Nc1ccccc1CC	19.9% (inactive)
COCCCN1C(=O)c2cccc3c(C(=O)c4ccccc4)ccc(c23)C1=O	64.3% (active)
O=S(=O)(NCc1cccnc1)c1ccc(-n2cnnn2)cc1	-8.13% (inactive)
O=[N+]([O-])c1cnc(N2CCN(Cc3ccccc3)CC2)c([N+](=O)[O-])c1	-6.34% (inactive)
N#Cc1cc2cc3c(cc2nc1SCC(=O)Nc1nccs1)OCO3	5.9% (inactive)
O=C(Nc1ccc2c(c1)OCO2)C(c1ccccc1)N(Cc1ccccc1)Cc1ccccc1 (stereo not given)	75.7% (active)
COc1c(S(=O)(=O)N2CCN(Cc3ccccc3)CC2)ccc(Cl)c1Cl	-5.29% (inactive)
C=CCNCCOCCOc1cc(C)ccc1C(C)(C)C	65.6% (active)
Cc1ccc(C(=O)Nc2cccc(C(=O)N/N=C/c3ccc(C#N)cc3)c2)cc1	2.24% (inactive)
Cc1csc(-c2cnc3ccc(NCCc4cccnc4)nn23)c1	-21.5% (inactive)
CCOC(=O)c1ccc(N2CCN(c3ccc(F)cc3)CC2)c(NC(=O)Nc2ccc(OC)cc2OC)c1	-1.5% (inactive)
COc1cc(OC)c(OC)cc1CN1CCN(C(=O)c2cccs2)CC1	35.6% (inactive)
O=C(CNCc1ccc(F)cc1)Nc1ccc(N2CCCC2)cc1	53.1% (active)
CCOc1cc(C2C3=C(CCCC3=O)N(CC)C3=C2C(=O)CCC3)cc(Cl)c1O	3.45% (inactive)

SMILES	inhibition
O=C(OCCN1CCOCC1)C1(c2ccccc2)CCCCC1	3.29% (inactive) and -3.71% (inactive)
COc1cc(NC(C)C(=O)Nc2ccc(C(C)=O)cc2)cc(OC)c1 (stereo not given)	0.12% (inactive)
COc1ccc(S(=O)(=O)NCc2ccccc2OC)cc1Br	9.71% (inactive)
Cc1ccc(C)c(-n2c(SCCN3CCOCC3)nnc2-c2cccnc2)c1	-3.61% (inactive)
O=C(CSc1ncnc2ccccc12)Nc1nc2ccccc2s1	4.66% (inactive)
c1ccc(-c2ccc(OCCCNCCN3CCOCC3)cc2)cc1	-7.58% (inactive)
COc1cc(C=O)ccc1OCCCN1CCCCC1	34.3% (inactive)
Cc1ccc(OCCN2CCNCC2)c(Cl)c1	36.1% (inactive)
CCOc1cc(CN2CCN(Cc3cc(OC)cc(OC)c3)C(CCO)C2)ccc1OC (stereo not given)	0.98% (inactive)
Cc1cccc(NC(=O)C(c2ccccc2)N2CCOCC2)c1 (stereo not given)	2.38% (inactive)
CN1CCN(c2ncnc3c2cnn3-c2ccc(Cl)c(Cl)c2)CC1	10.1% (inactive)
O=c1cc(Cc2n[nH]c(=S)n2-c2ccc(F)cc2)[nH]c(=O)[nH]1	8.67% (inactive)
c1ccc(CCNc2nccc(Nc3ccncn3)n2)cc1	-8.19% (inactive)
COc1cc(CN2CCN(Cc3ccc(OC)c(OC)c3)CC2)cc(OC)c1	71.4% (active)
CC1(C)CC(=O)C2=C(C1)Nc1ccccc1N(C(=O)Cc1ccccc1)C2c1cccc(F)c1 (stereo not given)	0.57% (inactive)
Cc1ccc(NC(=O)COC(=O)CCC(=O)Nc2sc3c(c2C(N)=O)CCC3)cc1F	84.3% (active)
Cc1cccc(N2CC(O)=C(c3nc4ccccc4c(=O)[nH]3)C2=N)c1C	-2.19% (inactive)
Cc1ccc(S(=O)(=O)N/N=C/c2cccnc2)cc1[N+](=O)[O-]	-30.1% (inactive)
COc1ccc(CCNC(=S)NCCCn2ccnc2)cc1	8.73% (inactive)
Clc1ccc(OCCOCCn2ccnc2)c(Br)c1	46.3% (inactive)
